Measurements taken from paper PMC11024108.

Assays:
[1] = molecular target: Delta-1-pyrroline-5-carboxylate synthase (UniProt P54886); assay: cross-link between two proteins; cross-linking mass spectrometry
[2] = molecular target: Prohibitin-2 (UniProt Q99623); assay: as above
[3] = molecular target: Scaffold attachment factor B1 (UniProt Q15424); assay: as above
[4] = molecular target: Trifunctional enzyme subunit alpha, mitochondrial (UniProt P40939); assay: as above
[5] = molecular target: Dihydrolipoyl dehydrogenase, mitochondrial (UniProt P09622); assay: as above
[6] = molecular target: Malate dehydrogenase, mitochondrial (UniProt P40926); assay: as above
[7] = molecular target: Disintegrin and metalloproteinase domain-containing protein 22 (UniProt Q9R1V6); assay: as above
Sequence of Disintegrin and metalloproteinase domain-containing protein 22 (Q9R1V6 whole entry, the tested form may be a part): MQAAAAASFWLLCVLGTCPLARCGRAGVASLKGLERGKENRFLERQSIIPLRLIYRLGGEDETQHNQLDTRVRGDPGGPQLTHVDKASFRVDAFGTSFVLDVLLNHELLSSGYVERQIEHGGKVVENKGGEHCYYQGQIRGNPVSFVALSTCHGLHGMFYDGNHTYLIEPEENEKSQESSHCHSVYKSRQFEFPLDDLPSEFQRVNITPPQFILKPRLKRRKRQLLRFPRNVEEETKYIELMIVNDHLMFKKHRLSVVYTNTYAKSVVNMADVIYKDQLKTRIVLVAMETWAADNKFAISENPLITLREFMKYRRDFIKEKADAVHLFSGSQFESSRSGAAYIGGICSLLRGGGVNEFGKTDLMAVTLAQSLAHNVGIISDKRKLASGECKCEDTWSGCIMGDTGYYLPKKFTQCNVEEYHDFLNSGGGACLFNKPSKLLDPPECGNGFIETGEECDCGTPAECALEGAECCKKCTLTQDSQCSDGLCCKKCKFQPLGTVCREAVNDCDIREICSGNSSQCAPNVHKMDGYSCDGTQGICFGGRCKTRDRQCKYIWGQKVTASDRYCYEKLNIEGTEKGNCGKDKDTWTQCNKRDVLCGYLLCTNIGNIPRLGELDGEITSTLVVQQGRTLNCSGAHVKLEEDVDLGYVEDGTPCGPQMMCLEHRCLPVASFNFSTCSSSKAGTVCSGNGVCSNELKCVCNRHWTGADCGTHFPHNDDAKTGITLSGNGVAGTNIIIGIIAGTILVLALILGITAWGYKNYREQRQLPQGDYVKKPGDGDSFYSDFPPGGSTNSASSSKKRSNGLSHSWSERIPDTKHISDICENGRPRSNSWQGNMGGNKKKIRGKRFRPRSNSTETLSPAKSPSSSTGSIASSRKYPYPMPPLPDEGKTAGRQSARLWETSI

[8] = molecular target: Disintegrin and metalloproteinase domain-containing protein 23 (UniProt Q9R1V7); assay: as above
[9] = molecular target: DnaJ homolog subfamily A member 1 (UniProt P63037); assay: as above
[10] = molecular target: Vesicle-associated membrane protein 1 (UniProt Q62442); assay: as above
[11] = molecular target: DnaJ homolog subfamily C member 5 (UniProt Q9H3Z4); assay: as above
[12] = molecular target: Dolichyl-diphosphooligosaccharide--protein glycosyltransferase subunit 1 (UniProt P04843); assay: as above
[13] = molecular target: Vesicle-associated membrane protein-associated protein A (UniProt Q9P0L0); assay: as above
Sequence of Vesicle-associated membrane protein-associated protein A (Q9P0L0 whole entry): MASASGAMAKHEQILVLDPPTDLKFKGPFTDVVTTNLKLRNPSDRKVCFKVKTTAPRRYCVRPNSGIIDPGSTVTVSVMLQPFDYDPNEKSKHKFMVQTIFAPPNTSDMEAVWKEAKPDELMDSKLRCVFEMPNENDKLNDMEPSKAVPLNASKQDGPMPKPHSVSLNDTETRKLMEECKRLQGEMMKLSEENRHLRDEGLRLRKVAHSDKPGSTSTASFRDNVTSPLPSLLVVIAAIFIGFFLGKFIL

[14] = molecular target: Dynactin subunit 2 (UniProt Q99KJ8); assay: as above
Sequence of Dynactin subunit 2 (Q99KJ8 whole entry): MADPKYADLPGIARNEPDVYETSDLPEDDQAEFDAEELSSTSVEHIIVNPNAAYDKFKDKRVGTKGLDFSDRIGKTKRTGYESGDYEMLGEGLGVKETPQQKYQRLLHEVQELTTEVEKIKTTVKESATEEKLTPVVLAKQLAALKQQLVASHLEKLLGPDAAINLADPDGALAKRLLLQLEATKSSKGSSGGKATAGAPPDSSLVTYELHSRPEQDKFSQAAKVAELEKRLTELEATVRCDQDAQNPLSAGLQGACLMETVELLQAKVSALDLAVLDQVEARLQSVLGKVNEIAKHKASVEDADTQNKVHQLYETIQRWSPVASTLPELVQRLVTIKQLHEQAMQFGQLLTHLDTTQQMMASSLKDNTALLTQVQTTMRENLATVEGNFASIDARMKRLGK

[15] = molecular target: Dynactin subunit 3 (UniProt Q9Z0Y1); assay: as above
[16] = molecular target: Dynamin-3 (UniProt Q8BZ98); assay: as above
[17] = molecular target: Dynein light chain 2, cytoplasmic (UniProt Q9D0M5); assay: as above
Sequence of Dynein light chain 2, cytoplasmic (Q9D0M5 whole entry): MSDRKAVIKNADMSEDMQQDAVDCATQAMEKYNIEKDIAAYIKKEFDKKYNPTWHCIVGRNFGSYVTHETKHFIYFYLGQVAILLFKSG

[18] = molecular target: Protein piccolo (UniProt Q9QYX7); assay: as above
[19] = molecular target: EH domain-containing protein 1 (UniProt Q9WVK4); assay: as above
[20] = molecular target: ER membrane protein complex subunit 2 (UniProt Q9CRD2); assay: as above
[21] = molecular target: ERO1-like protein alpha (UniProt Q96HE7); assay: as above
[22] = molecular target: Elongation factor 1-alpha 2 (UniProt P62631); assay: as above
Sequence of Elongation factor 1-alpha 2 (P62631 whole entry): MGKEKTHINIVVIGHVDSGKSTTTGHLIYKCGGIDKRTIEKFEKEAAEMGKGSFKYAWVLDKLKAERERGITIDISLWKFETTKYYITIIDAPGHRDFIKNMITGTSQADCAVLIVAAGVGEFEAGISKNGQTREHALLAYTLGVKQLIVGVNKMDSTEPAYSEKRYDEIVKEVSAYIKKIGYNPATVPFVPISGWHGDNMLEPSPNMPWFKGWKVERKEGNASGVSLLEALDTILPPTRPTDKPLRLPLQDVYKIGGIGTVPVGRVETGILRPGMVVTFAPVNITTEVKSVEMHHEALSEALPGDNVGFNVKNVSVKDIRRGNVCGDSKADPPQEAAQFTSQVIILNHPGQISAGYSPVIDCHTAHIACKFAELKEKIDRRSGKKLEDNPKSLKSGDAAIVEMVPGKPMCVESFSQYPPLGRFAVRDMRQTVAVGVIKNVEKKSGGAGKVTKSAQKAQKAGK

[23] = molecular target: Epidermal growth factor receptor substrate 15-like 1 (UniProt Q9UBC2); assay: as above
[24] = molecular target: Erlin-1 (UniProt Q91X78); assay: as above
[25] = molecular target: Eukaryotic translation initiation factor 2 subunit 3, X-linked (UniProt Q9Z0N1); assay: as above
[26] = molecular target: Eukaryotic translation initiation factor 3 subunit B (UniProt Q8JZQ9); assay: as above
[27] = molecular target: Flotillin-1 (UniProt O75955); assay: as above
[28] = molecular target: Flotillin-2 (UniProt Q60634); assay: as above
[29] = molecular target: Fragile X messenger ribonucleoprotein 1 (UniProt Q06787); assay: as above
[30] = molecular target: 10 kDa heat shock protein, mitochondrial (UniProt P61604); assay: cross-linking mass spectrometry
Sequence of 10 kDa heat shock protein, mitochondrial (P61604 whole entry): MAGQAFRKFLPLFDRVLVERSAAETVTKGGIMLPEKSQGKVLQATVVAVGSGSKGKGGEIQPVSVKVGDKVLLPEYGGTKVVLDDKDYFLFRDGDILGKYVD

[31] = molecular target: Heat shock cognate 71 kDa protein (UniProt P11142); assay: cross-linking mass spectrometry
Sequence of Heat shock cognate 71 kDa protein (UniProt P11142) (P11142 whole entry): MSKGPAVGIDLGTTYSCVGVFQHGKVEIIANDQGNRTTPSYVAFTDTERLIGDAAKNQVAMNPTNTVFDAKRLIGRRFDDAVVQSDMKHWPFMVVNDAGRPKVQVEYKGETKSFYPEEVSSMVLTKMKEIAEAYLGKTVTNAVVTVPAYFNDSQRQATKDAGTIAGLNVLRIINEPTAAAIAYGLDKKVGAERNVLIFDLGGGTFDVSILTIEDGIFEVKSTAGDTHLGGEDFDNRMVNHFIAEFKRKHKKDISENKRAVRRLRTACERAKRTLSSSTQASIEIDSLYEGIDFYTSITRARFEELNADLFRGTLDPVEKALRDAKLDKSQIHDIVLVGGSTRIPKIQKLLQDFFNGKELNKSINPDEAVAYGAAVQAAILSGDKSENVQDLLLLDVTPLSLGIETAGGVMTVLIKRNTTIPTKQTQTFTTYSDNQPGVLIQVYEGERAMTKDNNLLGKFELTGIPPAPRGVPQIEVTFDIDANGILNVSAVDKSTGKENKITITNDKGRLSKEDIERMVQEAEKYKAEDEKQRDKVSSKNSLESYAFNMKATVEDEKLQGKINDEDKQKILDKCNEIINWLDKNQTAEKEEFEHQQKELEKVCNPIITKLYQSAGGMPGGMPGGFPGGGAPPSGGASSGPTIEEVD

[32] = molecular target: Heat shock 70 kDa protein 1B (UniProt P0DMV9); assay: cross-link between two proteins; cross-linking mass spectrometry
[33] = molecular target: Syntaxin-8 (UniProt Q9UNK0); assay: cross-linking mass spectrometry
[34] = molecular target: Gamma-soluble NSF attachment protein (UniProt Q99747); assay: cross-link between two proteins; cross-linking mass spectrometry
Sequence of Gamma-soluble NSF attachment protein (UniProt Q99747) (Q99747 whole entry): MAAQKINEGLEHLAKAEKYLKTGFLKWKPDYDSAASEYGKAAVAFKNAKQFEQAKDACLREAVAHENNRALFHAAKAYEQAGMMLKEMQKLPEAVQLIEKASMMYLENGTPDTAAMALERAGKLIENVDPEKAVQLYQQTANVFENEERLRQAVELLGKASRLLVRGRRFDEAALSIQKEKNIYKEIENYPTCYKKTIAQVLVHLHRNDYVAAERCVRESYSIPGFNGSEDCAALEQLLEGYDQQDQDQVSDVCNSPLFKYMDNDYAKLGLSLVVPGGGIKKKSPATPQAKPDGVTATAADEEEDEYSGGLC

[35] = molecular target: Fructose-bisphosphate aldolase A (UniProt P05064); assay: as above
[36] = molecular target: Gamma-aminobutyric acid receptor subunit beta-1 (UniProt P50571); assay: as above
[37] = molecular target: Gamma-enolase (UniProt P17183); assay: as above
[38] = molecular target: Gamma-soluble NSF attachment protein (UniProt Q9CWZ7); assay: as above
[39] = molecular target: Glutamate receptor 2 (UniProt P23819); assay: as above
Sequence of Glutamate receptor 2 (P23819 whole entry): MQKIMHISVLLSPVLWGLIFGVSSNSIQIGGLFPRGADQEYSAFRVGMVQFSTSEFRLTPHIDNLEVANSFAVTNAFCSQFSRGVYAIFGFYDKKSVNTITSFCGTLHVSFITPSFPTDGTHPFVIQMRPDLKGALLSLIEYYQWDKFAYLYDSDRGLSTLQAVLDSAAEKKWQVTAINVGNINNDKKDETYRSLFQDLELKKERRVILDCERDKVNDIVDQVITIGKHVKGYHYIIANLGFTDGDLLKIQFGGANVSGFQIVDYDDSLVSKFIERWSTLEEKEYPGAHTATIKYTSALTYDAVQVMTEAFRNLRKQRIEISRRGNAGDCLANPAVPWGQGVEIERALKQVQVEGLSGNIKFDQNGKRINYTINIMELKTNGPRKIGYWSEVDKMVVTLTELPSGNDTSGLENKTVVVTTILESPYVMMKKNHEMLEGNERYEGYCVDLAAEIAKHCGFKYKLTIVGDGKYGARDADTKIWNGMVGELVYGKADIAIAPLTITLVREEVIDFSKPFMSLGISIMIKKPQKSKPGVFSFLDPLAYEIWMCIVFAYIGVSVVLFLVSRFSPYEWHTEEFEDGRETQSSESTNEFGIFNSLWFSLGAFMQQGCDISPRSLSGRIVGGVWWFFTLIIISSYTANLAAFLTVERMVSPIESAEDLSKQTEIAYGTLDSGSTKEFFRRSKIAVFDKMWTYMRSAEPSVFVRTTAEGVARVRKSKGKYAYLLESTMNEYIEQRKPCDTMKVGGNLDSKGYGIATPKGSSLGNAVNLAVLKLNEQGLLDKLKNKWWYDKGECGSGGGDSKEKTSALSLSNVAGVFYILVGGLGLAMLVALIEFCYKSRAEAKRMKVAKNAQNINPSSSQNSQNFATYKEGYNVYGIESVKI

[40] = molecular target: Glyceraldehyde-3-phosphate dehydrogenase (UniProt P16858); assay: as above
[41] = molecular target: Guanine nucleotide-binding protein G(I)/G(S)/G(O) subunit gamma-5 (UniProt P63218); assay: as above
[42] = molecular target: Guanine nucleotide-binding protein G(I)/G(S)/G(T) subunit beta-1 (UniProt P62874); assay: as above
[43] = molecular target: Guanine nucleotide-binding protein subunit beta-4 (UniProt Q9HAV0); assay: as above
Sequence of Guanine nucleotide-binding protein subunit beta-4 (Q9HAV0 whole entry): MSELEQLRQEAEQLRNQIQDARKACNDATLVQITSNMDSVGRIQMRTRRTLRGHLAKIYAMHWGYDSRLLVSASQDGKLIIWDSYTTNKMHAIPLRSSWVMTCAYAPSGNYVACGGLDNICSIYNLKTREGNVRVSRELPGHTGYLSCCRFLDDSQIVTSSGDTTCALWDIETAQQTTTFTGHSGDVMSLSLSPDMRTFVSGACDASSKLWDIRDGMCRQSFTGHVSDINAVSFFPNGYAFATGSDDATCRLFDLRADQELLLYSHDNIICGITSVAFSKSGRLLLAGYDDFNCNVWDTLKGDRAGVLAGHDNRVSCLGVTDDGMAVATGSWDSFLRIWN

[44] = molecular target: Heat shock cognate 71 kDa protein (UniProt P11142); assay: as above
[45] = molecular target: Heat shock cognate 71 kDa protein (UniProt P63017); assay: as above

Sequence of Glutamate dehydrogenase 1, mitochondrial, P00367 (P00367 whole entry): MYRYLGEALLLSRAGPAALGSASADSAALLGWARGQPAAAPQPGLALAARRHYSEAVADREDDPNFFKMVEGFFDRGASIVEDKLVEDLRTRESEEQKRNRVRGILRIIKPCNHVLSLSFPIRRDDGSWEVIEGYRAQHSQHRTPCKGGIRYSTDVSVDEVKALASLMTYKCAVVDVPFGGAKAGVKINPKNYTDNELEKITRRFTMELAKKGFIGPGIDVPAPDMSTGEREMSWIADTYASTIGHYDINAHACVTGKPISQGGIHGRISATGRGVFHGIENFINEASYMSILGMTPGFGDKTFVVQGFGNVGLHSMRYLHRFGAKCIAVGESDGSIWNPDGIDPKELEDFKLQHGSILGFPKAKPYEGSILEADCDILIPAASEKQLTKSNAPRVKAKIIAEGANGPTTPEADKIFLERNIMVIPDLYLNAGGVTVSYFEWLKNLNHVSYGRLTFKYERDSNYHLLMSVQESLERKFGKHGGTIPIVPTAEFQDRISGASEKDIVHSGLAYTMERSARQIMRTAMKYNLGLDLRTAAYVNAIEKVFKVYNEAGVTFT

60 kDa heat shock protein, mitochondrial, P10809
listed as a hit [1]: yes
listed as a hit [2]: yes
listed as a hit [3]: yes
listed as a hit [4]: yes

Glutamate dehydrogenase 1, mitochondrial, P00367
listed as a hit [5]: yes
listed as a hit [6]: yes

Leucine-rich glioma-inactivated protein 1, Q9JIA1
listed as a hit [7]: yes
listed as a hit [8]: yes

Contactin-2, Q61330
listed as a hit [7]: yes

DnaJ homolog subfamily C member 5, P60904
listed as a hit [9]: yes
listed as a hit [10]: yes

DnaJ homolog subfamily A member 1, P31689
listed as a hit [11]: yes

Membrane-associated progesterone receptor component 2, O15173
listed as a hit [12]: yes
listed as a hit [13]: yes

Dynactin subunit 1, O08788
listed as a hit [14]: yes

Beta-centractin, Q8R5C5
listed as a hit [14]: yes

Dynactin subunit 2, Q99KJ8
listed as a hit [15]: yes

Dynamin-1, P39053
listed as a hit [16]: yes

Protein bassoon, O88737
listed as a hit [17]: yes
listed as a hit [18]: yes

EH domain-containing protein 3, Q9QXY6
listed as a hit [19]: yes

ER membrane protein complex subunit 8, O70378
listed as a hit [20]: yes

Thioredoxin domain-containing protein 5, Q8NBS9
listed as a hit [21]: yes

Elongation factor 1-alpha 1, P10126
listed as a hit [22]: yes

Intersectin-2, Q9NZM3
listed as a hit [23]: yes

Erlin-2, Q8BFZ9
listed as a hit [24]: yes

Eukaryotic translation initiation factor 2 subunit 1, Q6ZWX6
listed as a hit [25]: yes

Eukaryotic translation initiation factor 3 subunit A, P23116
listed as a hit [26]: yes

Syntaxin-7, O15400
listed as a hit [27]: yes

Flotillin-1, O08917
listed as a hit [28]: yes

RNA-binding protein FXR1, P51114
listed as a hit [29]: yes

Peptidyl-prolyl cis-trans isomerase F, mitochondrial, P30405
listed as a hit [30]: yes

BAG family molecular chaperone regulator 2, O95816
listed as a hit [31]: yes
listed as a hit [32]: yes

Alpha-soluble NSF attachment protein, P54920
listed as a hit [33]: yes
listed as a hit [34]: yes

Fructose-bisphosphate aldolase C, P05063
listed as a hit [35]: yes

Gamma-aminobutyric acid receptor subunit gamma-2, P22723
listed as a hit [36]: yes

Alpha-enolase, P17182
listed as a hit [37]: yes

Beta-soluble NSF attachment protein, P28663
listed as a hit [38]: yes

DOMON domain-containing protein FRRS1L, B1AXV0
listed as a hit [39]: yes

Fructose-bisphosphate aldolase A, P05064
listed as a hit [40]: yes

Guanine nucleotide-binding protein G(I)/G(S)/G(T) subunit beta-2, P62879
listed as a hit [41]: yes

Guanine nucleotide-binding protein G(I)/G(S)/G(O) subunit gamma-4, P50153
listed as a hit [42]: yes

Guanine nucleotide-binding protein G(I)/G(S)/G(O) subunit gamma-5, P63218
listed as a hit [43]: yes

Heat shock protein HSP 90-beta, P08238
listed as a hit [44]: yes

Heat shock 70 kDa protein 4L, P48722
listed as a hit [45]: yes
